# Paper PMC7862700, “An all-to-all approach to the identification of sequence-specific readers for epigenetic DNA modifications on cytosine”
# Key:
# Assay in all cases: DAPPL (digital affinity profiling via proximity ligation, sequencing); 10 mM Tris-HCl pH 7.5, 50 mM NaCl, 1 mM DTT, 4% glycerol, room temperature, 30 min; GST-TFs on glutathione beads, 16-mer random dsDNA library, 0.1% formaldehyde crosslink after washing; high values mean tight binding
# FEV = biological target: T1, FEV (Homo sapiens, UniProt Q99581 1-238); conditions: protein: recombinant; tags: N-terminal GST; dsDNA, one strand shown
# T1 sequence: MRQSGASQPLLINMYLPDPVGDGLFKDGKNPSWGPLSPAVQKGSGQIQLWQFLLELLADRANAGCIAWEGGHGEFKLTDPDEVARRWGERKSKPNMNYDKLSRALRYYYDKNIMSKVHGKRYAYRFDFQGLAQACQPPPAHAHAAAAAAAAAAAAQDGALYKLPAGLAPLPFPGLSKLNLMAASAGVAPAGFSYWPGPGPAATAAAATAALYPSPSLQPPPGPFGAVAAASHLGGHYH
# Outline: (§1)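 Binding signal is each hexamer's read frequency for a factor divided by its frequency in the tag-only sample. The factors were GST-fused human transcription factors from yeast, captured on glutathione beads, DNA-barcoded and pooled with that sample. Pools were incubated with 200 nmole of a random double-stranded 16-mer DNA library in Tris/NaCl/DTT/glycerol buffer at room temperature for 30 min, then washed, crosslinked with 0.1% formaldehyde, proximity-ligated with BsaI/T4 ligase (1 h, 37 °C), PCR-amplified and sequenced on an Illumina NextSeq500.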
# ETV5 = ETV5 (Homo sapiens, UniProt P41161 1-510); conditions: protein: recombinant; tags: N-terminal GST; dsDNA, one strand shown
# Sequence of ETV5 (P41161 whole entry): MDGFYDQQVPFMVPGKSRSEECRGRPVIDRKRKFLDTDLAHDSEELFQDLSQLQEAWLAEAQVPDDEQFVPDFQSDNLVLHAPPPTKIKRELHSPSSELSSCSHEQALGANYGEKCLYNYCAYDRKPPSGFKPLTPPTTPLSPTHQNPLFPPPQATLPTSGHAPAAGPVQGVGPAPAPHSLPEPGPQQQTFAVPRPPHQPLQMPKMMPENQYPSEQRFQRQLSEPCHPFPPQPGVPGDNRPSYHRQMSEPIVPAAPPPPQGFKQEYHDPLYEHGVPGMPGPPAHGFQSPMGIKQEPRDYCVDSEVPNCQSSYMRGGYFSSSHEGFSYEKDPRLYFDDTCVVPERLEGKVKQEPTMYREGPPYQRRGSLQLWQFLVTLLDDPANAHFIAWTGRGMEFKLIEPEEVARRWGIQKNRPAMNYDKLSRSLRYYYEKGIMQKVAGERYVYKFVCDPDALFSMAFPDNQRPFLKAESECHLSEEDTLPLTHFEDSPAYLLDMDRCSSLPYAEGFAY
# Outline: as §1
# HSF1 = HSF1 (Homo sapiens, UniProt Q00613 1-529); conditions: protein: recombinant; tags: N-terminal GST; chain copies: 3; dsDNA, one strand shown
# Sequence of HSF1 (Q00613 whole entry): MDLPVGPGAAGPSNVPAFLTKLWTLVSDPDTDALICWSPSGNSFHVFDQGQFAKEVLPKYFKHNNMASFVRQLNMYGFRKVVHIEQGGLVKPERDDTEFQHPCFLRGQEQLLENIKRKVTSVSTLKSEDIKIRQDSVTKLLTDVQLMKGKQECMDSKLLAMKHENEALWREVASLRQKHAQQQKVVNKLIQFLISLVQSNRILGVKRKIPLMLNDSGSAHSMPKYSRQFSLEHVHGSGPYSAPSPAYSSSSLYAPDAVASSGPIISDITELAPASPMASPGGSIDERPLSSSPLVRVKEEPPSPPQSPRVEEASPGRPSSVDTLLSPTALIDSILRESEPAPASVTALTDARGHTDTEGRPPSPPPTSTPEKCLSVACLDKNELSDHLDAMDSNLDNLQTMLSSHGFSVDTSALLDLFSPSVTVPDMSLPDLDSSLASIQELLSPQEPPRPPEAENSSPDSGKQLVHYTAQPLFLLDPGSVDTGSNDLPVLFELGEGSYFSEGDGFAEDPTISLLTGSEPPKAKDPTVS
# Outline: as §1
# SPIC = biological target: T2, SPIC (Homo sapiens, UniProt Q8N5J4 1-248); conditions: protein: recombinant; tags: N-terminal GST; dsDNA, one strand shown
# T2 sequence: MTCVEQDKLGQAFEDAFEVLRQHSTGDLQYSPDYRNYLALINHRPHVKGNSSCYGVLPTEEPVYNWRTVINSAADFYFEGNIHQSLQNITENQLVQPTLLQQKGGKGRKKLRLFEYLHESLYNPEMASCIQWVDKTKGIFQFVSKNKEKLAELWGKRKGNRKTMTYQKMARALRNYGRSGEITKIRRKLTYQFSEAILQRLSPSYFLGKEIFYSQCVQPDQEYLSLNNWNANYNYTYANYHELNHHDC
# Outline: as §1
# ELF4 = ELF4 (Homo sapiens, UniProt Q99607 1-663); conditions: protein: recombinant; tags: N-terminal GST; dsDNA, one strand shown
# Sequence of ELF4 (Q99607 whole entry): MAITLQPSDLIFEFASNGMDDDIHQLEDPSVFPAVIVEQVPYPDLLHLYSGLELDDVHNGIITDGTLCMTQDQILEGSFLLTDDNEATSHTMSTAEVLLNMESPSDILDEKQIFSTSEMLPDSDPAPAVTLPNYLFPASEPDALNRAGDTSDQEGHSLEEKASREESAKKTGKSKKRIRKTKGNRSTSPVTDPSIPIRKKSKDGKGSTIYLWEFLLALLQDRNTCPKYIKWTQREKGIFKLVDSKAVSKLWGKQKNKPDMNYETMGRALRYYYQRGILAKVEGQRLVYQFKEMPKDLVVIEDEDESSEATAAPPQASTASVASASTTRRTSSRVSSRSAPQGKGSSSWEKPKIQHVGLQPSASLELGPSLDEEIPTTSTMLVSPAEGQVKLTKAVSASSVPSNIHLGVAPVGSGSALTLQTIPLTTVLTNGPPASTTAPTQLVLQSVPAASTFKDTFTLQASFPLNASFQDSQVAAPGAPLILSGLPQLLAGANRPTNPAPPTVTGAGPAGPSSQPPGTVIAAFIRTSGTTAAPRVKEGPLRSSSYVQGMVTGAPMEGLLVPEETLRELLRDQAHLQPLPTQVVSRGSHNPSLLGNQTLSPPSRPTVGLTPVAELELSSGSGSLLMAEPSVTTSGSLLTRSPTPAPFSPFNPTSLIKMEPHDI
# Outline: as §1
# ELK4 = biological target: T3, ELK4 (Homo sapiens, UniProt P28324-2 1-405); conditions: protein: recombinant; tags: N-terminal GST; dsDNA, one strand shown
# T3 sequence: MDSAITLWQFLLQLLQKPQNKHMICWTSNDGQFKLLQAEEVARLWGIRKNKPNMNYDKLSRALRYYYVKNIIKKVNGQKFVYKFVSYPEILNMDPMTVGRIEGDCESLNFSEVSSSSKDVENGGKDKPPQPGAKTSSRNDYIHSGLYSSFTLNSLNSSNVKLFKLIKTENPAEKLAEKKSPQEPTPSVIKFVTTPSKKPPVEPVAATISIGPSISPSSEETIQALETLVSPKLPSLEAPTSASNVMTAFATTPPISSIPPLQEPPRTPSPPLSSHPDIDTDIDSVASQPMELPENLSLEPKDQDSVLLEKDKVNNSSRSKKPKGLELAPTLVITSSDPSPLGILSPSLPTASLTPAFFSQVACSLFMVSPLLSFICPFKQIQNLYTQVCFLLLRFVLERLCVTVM
# Outline: as §1
# ETV2 = biological target: T4, ETV2 (Homo sapiens, UniProt O00321 1-342); conditions: protein: recombinant; tags: N-terminal GST; dsDNA, one strand shown
# T4 sequence: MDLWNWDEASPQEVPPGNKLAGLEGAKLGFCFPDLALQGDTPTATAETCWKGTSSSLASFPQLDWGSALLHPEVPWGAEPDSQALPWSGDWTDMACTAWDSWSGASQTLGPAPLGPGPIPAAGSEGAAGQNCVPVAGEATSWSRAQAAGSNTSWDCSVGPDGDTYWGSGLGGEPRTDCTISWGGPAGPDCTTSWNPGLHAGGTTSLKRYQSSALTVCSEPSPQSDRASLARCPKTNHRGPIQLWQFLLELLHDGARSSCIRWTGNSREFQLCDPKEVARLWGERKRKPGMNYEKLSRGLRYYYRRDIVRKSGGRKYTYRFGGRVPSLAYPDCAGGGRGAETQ
# Outline: as §1
# ELF3 = biological target: T5, ELF3 (Homo sapiens, UniProt P78545 1-371); conditions: protein: recombinant; tags: N-terminal GST; dsDNA, one strand shown
# T5 sequence: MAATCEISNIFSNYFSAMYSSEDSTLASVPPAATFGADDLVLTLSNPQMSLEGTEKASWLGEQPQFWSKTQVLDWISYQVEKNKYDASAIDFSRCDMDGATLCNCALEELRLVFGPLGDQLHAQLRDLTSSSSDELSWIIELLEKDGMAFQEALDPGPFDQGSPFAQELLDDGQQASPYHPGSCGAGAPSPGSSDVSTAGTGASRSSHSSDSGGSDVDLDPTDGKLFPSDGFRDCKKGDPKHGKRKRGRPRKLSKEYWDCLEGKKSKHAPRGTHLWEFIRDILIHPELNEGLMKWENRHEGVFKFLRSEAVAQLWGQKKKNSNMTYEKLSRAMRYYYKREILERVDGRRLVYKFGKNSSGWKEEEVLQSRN
# Outline: as §1
# CRX = CRX (Homo sapiens, UniProt O43186 1-299); conditions: protein: recombinant; tags: N-terminal GST; dsDNA, one strand shown
# Sequence of CRX (O43186 whole entry): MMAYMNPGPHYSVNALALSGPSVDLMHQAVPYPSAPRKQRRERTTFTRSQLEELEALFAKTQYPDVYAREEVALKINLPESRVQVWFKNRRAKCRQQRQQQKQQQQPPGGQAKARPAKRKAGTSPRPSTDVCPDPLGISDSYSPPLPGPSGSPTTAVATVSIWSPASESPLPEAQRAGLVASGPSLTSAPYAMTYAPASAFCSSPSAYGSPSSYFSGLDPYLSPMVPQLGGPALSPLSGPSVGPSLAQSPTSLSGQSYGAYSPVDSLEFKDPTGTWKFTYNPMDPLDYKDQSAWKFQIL
# Outline: as §1
# ETV1 = ETV1 (Homo sapiens, UniProt P50549 1-477); conditions: protein: recombinant; tags: N-terminal GST; dsDNA, one strand shown
# Sequence of ETV1 (P50549 whole entry): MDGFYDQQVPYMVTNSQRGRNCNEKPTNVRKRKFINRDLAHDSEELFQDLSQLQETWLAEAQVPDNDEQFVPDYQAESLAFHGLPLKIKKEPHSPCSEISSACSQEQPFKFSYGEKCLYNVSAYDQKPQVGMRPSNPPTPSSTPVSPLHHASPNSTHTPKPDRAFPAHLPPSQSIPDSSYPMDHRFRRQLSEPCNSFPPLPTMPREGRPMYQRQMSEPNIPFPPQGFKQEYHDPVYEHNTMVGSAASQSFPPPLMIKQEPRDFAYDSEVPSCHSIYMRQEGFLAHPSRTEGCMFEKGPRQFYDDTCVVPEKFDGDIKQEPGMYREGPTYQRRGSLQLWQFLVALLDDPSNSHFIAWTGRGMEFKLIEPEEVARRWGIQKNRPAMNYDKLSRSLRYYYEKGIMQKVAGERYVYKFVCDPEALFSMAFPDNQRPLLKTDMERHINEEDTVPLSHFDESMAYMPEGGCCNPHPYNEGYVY
# Outline: as §1
# ERF = biological target: T6, ERF (Homo sapiens, UniProt P50548 1-548); conditions: protein: recombinant; tags: N-terminal GST; dsDNA, one strand shown
# T6 sequence: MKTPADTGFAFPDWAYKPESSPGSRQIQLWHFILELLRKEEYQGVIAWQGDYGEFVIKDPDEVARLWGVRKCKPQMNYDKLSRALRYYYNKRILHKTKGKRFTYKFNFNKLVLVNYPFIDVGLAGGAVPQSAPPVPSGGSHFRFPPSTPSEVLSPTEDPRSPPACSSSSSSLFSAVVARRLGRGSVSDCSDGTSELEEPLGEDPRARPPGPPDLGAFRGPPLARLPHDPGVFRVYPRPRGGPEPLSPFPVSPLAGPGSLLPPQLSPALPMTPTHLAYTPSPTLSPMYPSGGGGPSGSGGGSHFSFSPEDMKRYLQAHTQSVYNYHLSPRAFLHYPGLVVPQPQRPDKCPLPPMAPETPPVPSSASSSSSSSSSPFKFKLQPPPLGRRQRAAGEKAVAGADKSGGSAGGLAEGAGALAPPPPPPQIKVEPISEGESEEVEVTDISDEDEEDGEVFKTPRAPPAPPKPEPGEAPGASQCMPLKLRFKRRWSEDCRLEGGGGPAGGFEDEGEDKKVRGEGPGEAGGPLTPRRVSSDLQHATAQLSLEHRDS
# Outline: as §1
# ETV3L = biological target: T7, ETV3L (Homo sapiens, UniProt Q6ZN32 1-361); conditions: protein: recombinant; tags: N-terminal GST; dsDNA, one strand shown
# T7 sequence: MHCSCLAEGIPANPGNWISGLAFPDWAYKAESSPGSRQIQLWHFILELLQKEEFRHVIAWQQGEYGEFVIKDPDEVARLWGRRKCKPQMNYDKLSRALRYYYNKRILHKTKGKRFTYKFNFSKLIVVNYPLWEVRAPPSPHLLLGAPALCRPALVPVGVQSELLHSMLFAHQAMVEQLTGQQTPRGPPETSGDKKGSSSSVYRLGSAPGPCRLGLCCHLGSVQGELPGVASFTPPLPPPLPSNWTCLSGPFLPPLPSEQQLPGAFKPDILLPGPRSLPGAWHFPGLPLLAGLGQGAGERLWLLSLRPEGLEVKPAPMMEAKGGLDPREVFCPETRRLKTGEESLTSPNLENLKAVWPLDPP
# Outline: as §1
# ETS2 = biological target: T8, ETS2 (Homo sapiens, UniProt P15036 1-469); conditions: protein: recombinant; tags: N-terminal GST; dsDNA, one strand shown
# T8 sequence: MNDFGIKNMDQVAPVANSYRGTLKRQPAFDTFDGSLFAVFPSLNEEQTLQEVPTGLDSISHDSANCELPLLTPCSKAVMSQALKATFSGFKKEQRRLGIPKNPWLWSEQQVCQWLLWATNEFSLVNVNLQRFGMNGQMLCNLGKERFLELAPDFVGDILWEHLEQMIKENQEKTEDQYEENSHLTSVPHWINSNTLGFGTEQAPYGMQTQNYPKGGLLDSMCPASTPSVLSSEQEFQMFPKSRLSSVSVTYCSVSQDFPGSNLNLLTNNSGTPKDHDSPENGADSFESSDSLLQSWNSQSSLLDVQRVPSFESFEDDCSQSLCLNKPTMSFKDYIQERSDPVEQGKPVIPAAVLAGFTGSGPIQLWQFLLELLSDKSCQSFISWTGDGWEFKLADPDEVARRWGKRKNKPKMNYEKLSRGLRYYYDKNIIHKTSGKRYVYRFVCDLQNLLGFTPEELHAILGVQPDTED
# Outline: as §1
# SPDEF = biological target: T9, SPDEF (Homo sapiens, UniProt O95238 1-335); conditions: protein: recombinant; tags: N-terminal GST; dsDNA, one strand shown
# T9 sequence: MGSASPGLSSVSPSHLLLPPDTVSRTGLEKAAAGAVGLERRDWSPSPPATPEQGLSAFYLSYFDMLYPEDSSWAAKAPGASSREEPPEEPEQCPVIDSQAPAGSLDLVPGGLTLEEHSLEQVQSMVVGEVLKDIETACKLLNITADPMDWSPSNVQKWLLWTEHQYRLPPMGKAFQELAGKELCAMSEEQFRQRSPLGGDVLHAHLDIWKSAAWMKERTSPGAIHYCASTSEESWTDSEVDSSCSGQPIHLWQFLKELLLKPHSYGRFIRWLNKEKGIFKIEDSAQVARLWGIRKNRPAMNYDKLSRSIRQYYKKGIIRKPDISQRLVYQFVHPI
# Outline: as §1
# ETV7 = biological target: T10, ETV7 (Homo sapiens, UniProt Q9Y603 1-341); conditions: protein: recombinant; tags: N-terminal GST; dsDNA, one strand shown
# T10 sequence: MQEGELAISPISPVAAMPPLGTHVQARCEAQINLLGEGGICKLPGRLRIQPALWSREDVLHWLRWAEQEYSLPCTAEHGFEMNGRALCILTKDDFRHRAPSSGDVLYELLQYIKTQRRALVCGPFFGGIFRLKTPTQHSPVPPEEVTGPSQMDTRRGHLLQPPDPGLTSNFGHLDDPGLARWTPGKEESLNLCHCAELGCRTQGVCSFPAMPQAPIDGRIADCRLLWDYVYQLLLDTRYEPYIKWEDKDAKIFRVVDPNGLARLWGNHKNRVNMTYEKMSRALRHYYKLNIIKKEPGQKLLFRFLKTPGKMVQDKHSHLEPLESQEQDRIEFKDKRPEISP
# Outline: as §1
# ELF5 = biological target: T11, ELF5 (Homo sapiens, UniProt Q9UKW6-2 1-255); conditions: protein: recombinant; tags: N-terminal GST; dsDNA, one strand shown
# T11 sequence: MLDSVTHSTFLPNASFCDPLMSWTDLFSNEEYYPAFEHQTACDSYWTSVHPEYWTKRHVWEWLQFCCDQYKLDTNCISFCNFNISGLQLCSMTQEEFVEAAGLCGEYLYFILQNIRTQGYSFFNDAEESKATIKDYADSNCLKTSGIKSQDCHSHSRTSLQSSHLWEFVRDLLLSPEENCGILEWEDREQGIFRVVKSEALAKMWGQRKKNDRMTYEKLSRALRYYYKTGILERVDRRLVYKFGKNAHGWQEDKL
# Outline: as §1
# ETV3 = biological target: T12, ETV3 (Homo sapiens, UniProt P41162-2 1-143); conditions: protein: recombinant; tags: N-terminal GST; dsDNA, one strand shown
# T12 sequence: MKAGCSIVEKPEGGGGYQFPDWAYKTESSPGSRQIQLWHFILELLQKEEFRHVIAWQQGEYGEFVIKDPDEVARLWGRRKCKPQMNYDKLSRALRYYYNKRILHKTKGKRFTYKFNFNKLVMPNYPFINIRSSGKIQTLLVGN
# Outline: as §1
# ETV6 = ETV6 (Homo sapiens, UniProt P41212 1-452); conditions: protein: recombinant; tags: N-terminal GST; dsDNA, one strand shown
# Sequence of ETV6 (P41212 whole entry): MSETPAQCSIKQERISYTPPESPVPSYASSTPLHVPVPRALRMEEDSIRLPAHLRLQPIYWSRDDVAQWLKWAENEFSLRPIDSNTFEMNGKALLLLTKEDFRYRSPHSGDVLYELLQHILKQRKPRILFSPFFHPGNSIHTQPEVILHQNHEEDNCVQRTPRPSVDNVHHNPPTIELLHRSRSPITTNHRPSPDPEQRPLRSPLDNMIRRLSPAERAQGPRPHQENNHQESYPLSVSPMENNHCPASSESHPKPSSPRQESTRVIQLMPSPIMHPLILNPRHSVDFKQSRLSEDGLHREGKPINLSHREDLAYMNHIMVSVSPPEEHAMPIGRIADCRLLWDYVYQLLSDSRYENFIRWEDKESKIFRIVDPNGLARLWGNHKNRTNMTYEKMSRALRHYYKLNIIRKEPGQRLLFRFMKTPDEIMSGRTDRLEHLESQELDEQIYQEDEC
# Outline: as §1
sequence,measurement,setting,value
TCTTCG,binding signal,FEV,"1.49 fold enrichment (6-mer frequency, TF over GST control)"
same,binding signal,ETV5,"1.51 fold enrichment (6-mer frequency, TF over GST control)"
same,binding signal,HSF1,"1.97 fold enrichment (6-mer frequency, TF over GST control)"
same,binding signal,SPIC,"1.38 fold enrichment (6-mer frequency, TF over GST control)"
same,binding signal,ELF4,"1.49 fold enrichment (6-mer frequency, TF over GST control)"
same,binding signal,ELK4,"1.45 fold enrichment (6-mer frequency, TF over GST control)"
same,binding signal,ETV2,"1.5 fold enrichment (6-mer frequency, TF over GST control)"
same,binding signal,ELF3,"1.47 fold enrichment (6-mer frequency, TF over GST control)"
same,binding signal,CRX,"1.61 fold enrichment (6-mer frequency, TF over GST control)"
same,binding signal,ETV1,"1.47 fold enrichment (6-mer frequency, TF over GST control)"
same,binding signal,ERF,"1.45 fold enrichment (6-mer frequency, TF over GST control)"
same,binding signal,ETV3L,"1.48 fold enrichment (6-mer frequency, TF over GST control)"
same,binding signal,ETS2,"1.55 fold enrichment (6-mer frequency, TF over GST control)"
same,binding signal,SPDEF,"1.49 fold enrichment (6-mer frequency, TF over GST control)"
same,binding signal,ETV7,"1.46 fold enrichment (6-mer frequency, TF over GST control)"
same,binding signal,ELF5,"1.4 fold enrichment (6-mer frequency, TF over GST control)"
same,binding signal,ETV3,"1.49 fold enrichment (6-mer frequency, TF over GST control)"
same,binding signal,ETV6,"1.36 fold enrichment (6-mer frequency, TF over GST control)"
